These results are taken from PubChem BioAssay.

Active and inactive are the calls of the source.

A short description of experiment [1]: optical density shifts of acrAB sulA E. coli – strain DRC41, OD650, 48 h, E. coli filamentation inducer project, primary screen (AID 1152).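 Further: E. coli MC1000 strain DRC41 lacking acrAB efflux pump and sulA.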 The note with it: higher = more signal, called active from +8 up or from −8 down.
A short description of experiment [2]: probe aLefty1 binding on compound microarray – biochemical, small-molecule microarray, 635/667 nm fluorescence, primary screen (AID 1153).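 Further: score merges spot fluorescence with signal-to-noise ratio from the scanned slide images.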 The note with it: higher = more signal.
A short description of experiment [3]: plasmodial surface anion channel blockers, osmotic lysis – cell-based, P. falciparum Indochina, OD700, 1 h, primary screen (AID 1154). Particulars: P. falciparum Indochina infected RBC osmotic lysis, higher = more signal, called active from +8 up or from −8 down.
Experiment [4] can be described thus: plasmodial surface anion channel blockers, osmotic lysis – cell-based, P. falciparum Indochina, OD700, 2 h, primary screen (AID 1155).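 Further: lysis reports solute entry through the parasite surface anion channel PSAC.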 Particulars: P. falciparum Indochina infected erythrocytes, higher = more signal, called active from +8 up or from −8 down.
The nature of experiment [5]: changes in parasitized red cell lysis, either direction – P. falciparum Indochina, OD700, 3 h, PSAC antagonist project, primary screen (AID 1156). The note with it: P. falciparum-infected erythrocytes, osmotic lysis, higher = more signal, called active from +8 up or from −8 down.
Experiment [6] can be described thus: plasmodial surface anion channel blockers, osmotic lysis – cell-based, P. falciparum Indochina, OD700, 18 h, primary screen (AID 1157). The note with it: P. falciparum Indochina infected erythrocytes, osmotic lysis OD700, 18 h; higher = more signal, called active from +8 up or from −8 down.
The nature of experiment [7]: S6 kinase pathway phospho-S6 level changes – cell-based, A549, cytoblot, luminescence, serum-stimulated, primary screen (AID 1158).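 Further: serum-stimulated A549 lung adenocarcinoma cells; signal is phosphorylated S6 detected by cytoblot immunostaining with HRP secondary.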 The note with it: 5 h, higher = more signal.
Experiment [8] concerns the target NADPH oxidase 2 (Homo sapiens) (UniProt P04839). Kind of experiment: compounds shifting NOX2 Amplex Red fluorescence – cell-based, HEK293-NOX2, PMA-stimulated, NOX inhibitor project, primary screen (AID 1159). Further: test concentration not given here. Particulars: 45 min, higher = more signal, called active from +8 up or from −8 down.
Experiment [9] addresses NADPH oxidase 4 (Homo sapiens) (UniProt Q9NPH5). Kind of experiment: compounds shifting NOX4 Amplex Red fluorescence – cell-based, HEK293-NOX4, tetracycline-induced, NOX inhibitor project, primary screen (AID 1160). Particulars: HEK293-NOX4, Amplex Red H2O2 fluorescence, 45 min; higher = more signal, called active from +8 up or from −8 down.
For experiment [10], the target named is NADPH oxidase 5 (Homo sapiens) (UniProt Q96PH1). Briefly: compounds shifting NOX5 Amplex Red fluorescence – cell-based, HEK293-NOX5, NOX inhibitor project, primary screen (AID 1161). The note with it: HEK293-NOX5, ionomycin, 45 min, higher = more signal.
Experiment [11] is described as follows: compound effects on lung adenocarcinoma cell viability – A549, calcein-AM fluorescence, 48 h, basal, profiling panel (AID 1162). Further: test concentration not given here. Particulars: higher = more signal.
A short description of experiment [12]: compound effects on differentiated 3T3-L1 adipocyte viability – cell-based, 3T3-L1 adipocytes, calcein-AM fluorescence, 48 h, basal, profiling panel (AID 1163). Further: test concentration not given here. Particulars: 3T3-L1 adipocytes viability, higher = more signal.
Experiment [13] is described as follows: compound effects on hepatocellular carcinoma cell viability – HepG2, calcein-AM fluorescence, 48 h, basal, profiling panel (AID 1164). Further: test concentration not given here. The note with it: higher = more signal.
Experiment [14] in a line: compound effects on multiple myeloma cell viability – MM1S, calcein-AM fluorescence, 48 h, basal, profiling panel (AID 1165).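 Further: viability of MM1S multiple myeloma cells under basal unstimulated conditions; test concentration not given here.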 Particulars: higher = more signal.
Experiment [15] is described as follows: calcein-AM signal in unstimulated myeloma cells – cell-based, calcein-AM fluorescence, 48 h, PK04 Diversity Set, profiling panel (AID 1166).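 Further: cells grown under basal conditions without added stimulus; test concentration not given here.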 Particulars: RPMI8226 myeloma viability, higher = more signal.
Experiment [16] can be described thus: JC-1 mitochondrial signal, unstimulated HepG2 cells – cell-based, JC-1 fluorescence, 24 h, 100 nL compound, profiling panel (AID 1167). Further: test concentration not given here. Particulars: HepG2 mitochondrial potential, higher = more signal.
Experiment [17] is described as follows: JC-1 mitochondrial signal, unstimulated adipocytes – cell-based, JC-1 fluorescence, 3T3-L1 adipocytes, 24 h, 100 nL compound, profiling panel (AID 1168). Further: test concentration not given here. The note with it: JC-1 mitochondrial fluorescence, higher = more signal, called active from +8 up or from −8 down.
Experiment [18] can be described thus: JC-1 mitochondrial signal, unstimulated myeloma cells – cell-based, JC-1 fluorescence, RPMI8226, 24 h, 100 nL compound, profiling panel (AID 1169). Further: test concentration not given here. The note with it: JC-1 mitochondrial potential fluorescence, higher = more signal.
Experiment [19] is described as follows: JC-1 mitochondrial signal, unstimulated MM1S myeloma – cell-based, JC-1 fluorescence, 24 h, 100 nL compound, profiling panel (AID 1170). Further: test concentration not given here. Particulars: MM1S mitochondrial potential, higher = more signal.
A short description of experiment [20]: resazurin metabolic signal in A549 cells – cell-based, resazurin fluorescence, 24 h, PK04 Diversity Set, profiling panel (AID 1171). Further: test concentration not given here. Particulars: A549 viability, higher = more signal, called active from +8 up or from −8 down.

NADPH oxidase 4 (Homo sapiens), sequence (Q9NPH5 whole entry, looked up): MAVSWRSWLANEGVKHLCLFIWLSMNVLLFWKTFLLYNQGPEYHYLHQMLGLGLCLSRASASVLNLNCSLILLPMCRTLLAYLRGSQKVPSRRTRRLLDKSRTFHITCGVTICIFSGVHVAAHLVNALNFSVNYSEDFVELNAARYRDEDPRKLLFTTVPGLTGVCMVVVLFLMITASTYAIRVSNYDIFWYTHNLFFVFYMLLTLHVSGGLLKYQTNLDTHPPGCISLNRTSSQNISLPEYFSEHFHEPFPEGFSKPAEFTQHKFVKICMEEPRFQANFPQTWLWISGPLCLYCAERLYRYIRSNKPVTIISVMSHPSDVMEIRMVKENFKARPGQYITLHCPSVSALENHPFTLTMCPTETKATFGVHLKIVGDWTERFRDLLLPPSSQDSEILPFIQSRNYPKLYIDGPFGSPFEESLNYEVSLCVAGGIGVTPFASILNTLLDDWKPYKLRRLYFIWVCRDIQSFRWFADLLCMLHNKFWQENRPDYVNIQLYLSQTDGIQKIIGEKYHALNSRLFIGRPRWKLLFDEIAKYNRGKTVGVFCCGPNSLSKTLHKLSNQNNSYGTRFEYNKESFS
NADPH oxidase 2 (Homo sapiens), sequence (P04839 whole entry, looked up): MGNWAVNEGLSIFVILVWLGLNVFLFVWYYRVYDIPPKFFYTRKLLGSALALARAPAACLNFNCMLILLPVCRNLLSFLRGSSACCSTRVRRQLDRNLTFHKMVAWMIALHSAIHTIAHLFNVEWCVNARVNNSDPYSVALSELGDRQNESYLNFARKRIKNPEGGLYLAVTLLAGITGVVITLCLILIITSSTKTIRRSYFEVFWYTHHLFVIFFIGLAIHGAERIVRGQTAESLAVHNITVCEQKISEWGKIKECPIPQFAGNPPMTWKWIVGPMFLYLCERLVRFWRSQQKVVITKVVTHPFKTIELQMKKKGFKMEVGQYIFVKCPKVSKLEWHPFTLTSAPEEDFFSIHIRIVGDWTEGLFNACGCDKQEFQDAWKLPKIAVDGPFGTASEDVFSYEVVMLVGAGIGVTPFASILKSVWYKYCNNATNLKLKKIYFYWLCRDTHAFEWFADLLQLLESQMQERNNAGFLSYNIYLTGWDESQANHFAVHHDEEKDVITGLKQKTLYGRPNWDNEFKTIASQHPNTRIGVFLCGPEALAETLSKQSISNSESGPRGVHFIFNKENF
NADPH oxidase 5 (Homo sapiens), sequence (Q96PH1 whole entry, looked up): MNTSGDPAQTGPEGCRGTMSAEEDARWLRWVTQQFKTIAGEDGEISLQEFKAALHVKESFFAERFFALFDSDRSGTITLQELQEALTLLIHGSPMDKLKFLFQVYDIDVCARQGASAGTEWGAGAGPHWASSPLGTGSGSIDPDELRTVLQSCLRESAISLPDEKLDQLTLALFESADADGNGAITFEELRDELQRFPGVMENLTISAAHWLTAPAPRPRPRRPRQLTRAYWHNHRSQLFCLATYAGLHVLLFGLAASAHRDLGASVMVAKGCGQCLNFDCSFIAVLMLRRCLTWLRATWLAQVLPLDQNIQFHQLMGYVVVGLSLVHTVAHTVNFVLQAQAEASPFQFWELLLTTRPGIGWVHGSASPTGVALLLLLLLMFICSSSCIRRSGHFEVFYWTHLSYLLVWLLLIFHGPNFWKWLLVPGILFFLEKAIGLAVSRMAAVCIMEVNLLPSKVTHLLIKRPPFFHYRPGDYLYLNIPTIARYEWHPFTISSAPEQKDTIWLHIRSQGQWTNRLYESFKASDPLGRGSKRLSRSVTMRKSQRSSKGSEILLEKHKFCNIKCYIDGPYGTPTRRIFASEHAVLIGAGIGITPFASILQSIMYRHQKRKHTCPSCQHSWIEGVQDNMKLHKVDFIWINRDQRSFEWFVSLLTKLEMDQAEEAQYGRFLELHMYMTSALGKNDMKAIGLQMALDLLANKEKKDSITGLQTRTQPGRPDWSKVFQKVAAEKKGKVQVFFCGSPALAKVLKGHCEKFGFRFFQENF

Take `C=CC[C@]1(C(=O)N2CCOCC2)COC(c2ccc(OCCCO)cc2)=N1`: the z-score was 0.323 (inactive) in experiment [1]; 5.33 (inactive) in experiment [3]; 0.2 (inactive) in experiment [4]; 0.638 (inactive) in experiment [5]; 0.301 (inactive) in experiment [6]; 0.0334 in experiment [7]. Moreover, the z-score in [8] was -2.25 (inactive); in experiment [9], -0.335 (inactive); in experiment [10] it was -0.859; in experiment [11], -0.559; in experiment [12], 0.147; in experiment [13], -0.814. The z-score is -0.405 in [14]; -1.21 in experiment [15]; -0.658 in experiment [16]; -0.142 (inactive) in experiment [17]; 0.846 in [18]; -0.422 in experiment [19]. Moreover, the z-score in [20] was 1.47 (inactive). The composite z-score in [2] was 0.43.
For the compound `C=C[C@H]1C(C(=O)OCC)=CC[C@@H](c2ccccc2)N1S(=O)(=O)c1ccc(C)cc1`, the z-score in experiment [1] was -1.11 (inactive); in experiment [3], 7.17 (inactive); in experiment [4], 1.56 (inactive); in experiment [5], 0.43 (inactive); in experiment [6], 0.509 (inactive); in [7] it was -0.518. For the same compound, the z-score is 0.09 (inactive) in experiment [8]; -0.613 (inactive) in experiment [9]; 0.14 in experiment [10]; -0.438 in experiment [11]; -1.05 in experiment [12]; -0.708 in experiment [13]. For the same compound, the z-score was -0.465 in experiment [14]; -1.46 in [15]; 5.08 in experiment [16]; -0.517 (inactive) in experiment [17]; -0.309 in experiment [18]; -1.21 in experiment [19]. Moreover, the z-score in experiment [20] was 0.69 (inactive). Also, the composite z-score in experiment [2] is 0.457.
Regarding `CC1=C2[C@@H](CCc3ccccc3)OB(O)C[C@@H]2[C@@H]2C(=O)N(Cc3ccccc3)C(=O)[C@@H]2C1`, the z-score is -0.42 (inactive) in experiment [1]; 11.8 (active) in experiment [3]; 1.28 (inactive) in experiment [4]; -0.633 (inactive) in experiment [5]; 0.55 (inactive) in experiment [6]; 0.433 in experiment [7]. Moreover, the z-score in experiment [8] is -0.0748 (inactive); in [9], 0.167 (inactive); in experiment [10], 0.587; in [11], -0.261; in [12], -0.351; in experiment [13], -0.932. Moreover, the z-score in experiment [14] is -2.9; in experiment [15] it was -2.4; in experiment [16], -0.999; in experiment [17], -0.301 (inactive); in [18], 0.49; in [19], 0.821. Besides, the z-score in [20] was -0.17 (inactive). Also, the composite z-score in experiment [2] was -0.301.
As to `CO[C@H]1O[C@H](CO)[C@@H](OC(=O)Nc2ccccc2)[C@H](OC(=O)c2cc3ccccc3[nH]2)[C@H]1OC(=O)c1cc2ccccc2[nH]1`, the z-score is 0.541 (inactive) in experiment [1]; 0.909 (inactive) in experiment [3]; -0.795 (inactive) in experiment [4]; 0.447 (inactive) in experiment [5]; -0.758 (inactive) in [6]; 1.27 in [7]. Besides, the z-score is -6.27 (inactive) in experiment [8]; -0.405 (inactive) in experiment [9]; -2.16 in [10]; -0.14 in experiment [11]; 0.544 in [12]; 0.131 in experiment [13]. The z-score in experiment [14] is -0.294; in experiment [15] it was -0.939; in experiment [16] it was 1.12; in experiment [17], 2.46 (inactive); in [18], -0.766; in experiment [19], -0.61. Besides, the z-score in experiment [20] is -2.51 (inactive). Also, in experiment [2], the composite z-score was found to be 0.214.
Turning to `COCCOC(=O)N1C(=O)[C@@]2(c3cc(C#CCCO)ccc31)[C@H](C(=O)Nc1nc3ccccc3s1)[C@H]1C(=O)O[C@H](c3ccccc3)[C@H](c3ccccc3)N1[C@@H]2c1ccc(O)cc1`, the z-score is 0.0106 (inactive) in experiment [1]; 1.41 (inactive) in experiment [3]; 0.523 (inactive) in experiment [4]; 1 (inactive) in experiment [5]; 0.417 (inactive) in experiment [6]; 0.0869 in experiment [7]. Moreover, the z-score was 1.43 (inactive) in [8]; 0.0581 (inactive) in [9]; 0.329 in experiment [10]; -0.378 in experiment [11]; 0.274 in experiment [12]; 0.123 in experiment [13]. The z-score in experiment [14] was 0.0566; in experiment [15] it was -2.06; in [16], 0.248; in experiment [17], 0.15 (inactive); in experiment [18], -0.314; in experiment [19], -0.471. Further, in [20], the z-score is 0.771 (inactive). The compound further came in with a composite z-score in [2] of 0.126.
